Screens: PubChem BioAssay, several laboratories
hcDAF-12 act = H. contortus DAF-12 nuclear receptor activators, primary screen, cell-based, luminescence, HEK293, lit1-tk-luc reporter | HEK293 hcDAF-12 lit1-tk-luc reporter; 0% DMSO, 100% Δ7-dafachronic acid | 1.4% of 370,000 active | activation, % at 6.8 µM | AID 652067, 2013;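 active = activation above the mean of all tested compounds plus 3 SD, cut at about 5.5% in these data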;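 note: 100% = response to 3 µM Δ7-dafachronic acid high control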
ssDAF-12 act = S. stercoralis DAF-12 nuclear receptor activators, primary screen, cell-based, luminescence, HEK293, GRIP1 co-expression, lit1-tk-luc; HEK293 ssDAF-12/GRIP1 lit1-tk-luc reporter; % of 3 µM dafachronic acid response; activation, % at 6.8 µM; 1% of 370,000 active; AID 652126, 2013; Nuclear hormone receptor DAF-12 (Strongyloides stercoralis);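 active = activation above the mean over all tested compounds plus 3 SD, cut at about 0.9% in these data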;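 note: 0% = DMSO-only wells and 100% = 3 µM delta7-dafachronic acid wells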
DAX1 inh-1 = DAX1 (NR0B1) inhibitors on StAR promoter, primary screen, cell-based, luminescence, SF-1 (NR5A1), full-length DAX-1; HEK293T StAR-luciferase reporter, SF-1/DAX-1 repression relief; inhibition, % at 6.8 µM; 1.1% of 370,000 active;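 active = inhibition above the mean over all tested compounds plus 3 SD, cut at about 3.6% in these data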;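 note: 0% = DAX-1 cells with DMSO and 100% = cells lacking DAX-1 with DMSO; higher inhibition means more luminescence from relief of DAX-1 repression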
hgDAF12 agonist = H. glycines DAF-12 receptor agonists, primary screen, cell-based, luminescence, HEK293, GAL4 fusion, UAS-luciferase; Nuclear hormone receptor DAF-12 (Heterodera glycines), GAL4 fusion; HEK293 GAL4-hgDAF12 UAS-luciferase reporter, agonist luminescence; normalized to butyrate control; activation, % at 6.8 µM; 1.8% of 370,000 active;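 active = activation above a cutoff set at the mean of all screened compounds plus 3 SD, cut at about 10% in these data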;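 note: 0% = DMSO wells and 100% = sodium butyrate wells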
NR1D1 modulator = modulators of Rev-erb alpha DNA binding, primary screen, biochemical, FITC-DNA, fluorescence polarization, uHTS. Rev-erbα–FITC-DNA binding, 90 min. 0.79% of 370,000 active. Nuclear receptor subfamily 1 group D member 1 (Homo sapiens), P20393. activity, % at 10 µM;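 active = activity above about 14%, limit read from the data; passing the limit was not always enough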;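 note: 0% = DMSO wells with 35 nM protein and 100% = DMSO wells with 750 nM protein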
DAX1 inh-2 = DAX1 (NR0B1) inhibitors, primary screen, cell-based, HEK293, Gal4-DAX1, luciferase luminescence | Nuclear receptor subfamily 0 group B member 1 (Homo sapiens), P51843 | 0.99% of 340,000 active | HEK293 Gal4-DAX1 luciferase reporter | inhibition, % at 6.75 µM;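 active = inhibition above the mean over all tested compounds plus 3 SD, cut at about 4.2% in these data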;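 note: 0% = DAX1-transfected cells with DMSO and 100% = empty-vector control cells with DMSO; inhibition shows as a rise in luminescence from relieved DAX1 repression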
DAX1 inh confirm = DAX1 (NR0B1) inhibitors relieving SF-1 repression, confirmation, cell-based, luminescence, HEK293T, full-length DAX-1, SF-1 activated StAR promoter. shares compounds with DAX1 inh-1. HEK293T StAR-promoter luciferase reporter, SF-1/DAX-1 repression. inhibition, % at 6.8 µM. 87% of 2,400 active. AID 652134, 2013;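 active = inhibition above the average of every tested compound plus 3 SD, cut at about 3.8% in these data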;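 note: 0% = DAX-1 cells with DMSO and 100% = no DAX-1 control cells with DMSO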
SF1 AF2mut Luc = StAR reporter signal changes without DAX1, counter-screen for DAX1 inhibitor project, cell-based, luminescence, AF-2 mutant SF-1, transactivation; shares compounds with DAX1 inh-1; AID 652136, 2013; 78% of 2,400 active; HEK293 StAR-luciferase, SF-1 AF2 mutant; inhibition, % at 6.8 µM;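 active = inhibition above the mean of all tested compounds plus 3 SD, cut at about 3% in these data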;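 note: 0% = DAX-1 transfected cells with DMSO and 100% = cells without DAX-1 with DMSO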
LXR ag = LXR agonists, Gal4 luciferase reporter, confirmation, counter-screen for hcDAF-12 agonist project, cell-based, luminescence, HEK293, H. contortus campaign; HEK293 Gal4-LXR tk-luc reporter, 24 h; normalized: DMSO 0%, positive control 100%; 3,400 tested, under 10 active; activation, % at 6.8 µM; shares compounds with hcDAF-12 act;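 active = mean percent activation of the reporter above a cutoff set as the average over tested compounds plus their standard deviation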
Target sequence (P55055 whole entry, looked up, the tested form may be a part): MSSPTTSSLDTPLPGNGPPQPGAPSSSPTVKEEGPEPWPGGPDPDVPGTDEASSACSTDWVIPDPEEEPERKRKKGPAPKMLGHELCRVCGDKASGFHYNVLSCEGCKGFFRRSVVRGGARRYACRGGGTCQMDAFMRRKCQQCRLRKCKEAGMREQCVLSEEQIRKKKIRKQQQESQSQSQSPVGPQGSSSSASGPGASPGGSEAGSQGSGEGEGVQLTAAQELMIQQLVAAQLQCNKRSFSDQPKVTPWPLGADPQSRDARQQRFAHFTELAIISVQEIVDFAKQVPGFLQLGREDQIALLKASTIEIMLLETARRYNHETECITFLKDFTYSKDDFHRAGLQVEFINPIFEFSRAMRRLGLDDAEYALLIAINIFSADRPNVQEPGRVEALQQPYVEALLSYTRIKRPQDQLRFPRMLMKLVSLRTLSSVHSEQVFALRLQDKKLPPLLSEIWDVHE
hcDAF12 conf = H. contortus DAF-12 receptor agonists, confirmation, cell-based, luminescence, HEK293, lit1-tk-luc, triplicate; activation, % at 6.8 µM; shares compounds with hcDAF-12 act; HEK293 hcDAF-12 lit1-tk-luc reporter; % of Δ7-dafachronic acid response; 61% of 3,400 active; AID 743032, 2013;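 active = mean activation across triplicate tests above the threshold derived from the earlier primary screen, cut at about 5.5% in these data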;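 note: 0% = DMSO only wells and 100% = 3 µM Δ7-dafachronic acid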
hgDAF12 ag = H. glycines DAF-12 receptor agonists, confirmation, cell-based, luminescence, HEK293, GAL4-LBD fusion | activation, % at 6.8 µM | shares compounds with hgDAF12 agonist | AID 743050, 2013 | HEK293 GAL4-hgDAF12 luciferase reporter, agonist mode; percent of butyrate response | 80% of 3,300 active;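 active = mean activation over triplicate wells above the hit cutoff derived from the earlier primary screen, cut at about 11% in these data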;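 note: 0% = DMSO low control and 100% = 2 mM sodium butyrate high control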
LXR ag 2 = LXR agonists, Gal4 luciferase reporter, confirmation, counter-screen for hgDAF-12 agonist project, cell-based, luminescence, HEK293, H. glycines campaign; 3,300 tested, under 10 active; 24 h; shares compounds with hgDAF12 agonist; activation, % at 6.8 µM; AID 743051, 2013;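 active = mean activation of the triplicate above a set limit carried over from the primary screen, none filed active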
Active calls of the source: *; x = no result given. The list is not random: actives were taken first. Their share in the collection is about 4.8%.

SMILES	hcDAF-12 act	ssDAF-12 act	DAX1 inh-1	hgDAF12 agonist	NR1D1 modulator	DAX1 inh-2	DAX1 inh confirm	SF1 AF2mut Luc	LXR ag	hcDAF12 conf	hgDAF12 ag	LXR ag 2
COc1ccccc1NC(=O)CSc1nnc(-c2ccc(C)cc2)o1	4	0	6.3*	14*	-3	1	15*	8.3*	x	x	17*	1
COc1cc(Cl)cc(/C=C/c2ccc3ccccc3n2)c1OC(C)=O	4	0	5.1*	21*	3	0	11*	5.3*	x	x	13*	1
OCCN1CCN(c2cnc(-c3ccsc3)cn2)CC1	5	1	5.9*	17*	1	x	10.0*	6.2*	x	x	13*	1
O=C(/C=C/c1ccccc1)Nc1scc(-c2ccccc2)c1C(=O)O	4	0	5.1*	15*	-3	3	8.9*	8.6*	x	x	11*	1
CC(=O)[C@@]12O[C@](C)(c3ccccc3)O[C@@H]1CC1C3CCC4=CC(=O)CC[C@]4(C)C3CC[C@@]12C (stereo not given in full)	x	x	x	x	2	x	x	x	x	x	x	x
ON=C(CCc1ccccc1)c1ccccc1	7.0*	0	5.1*	15*	3	x	12*	6.7*	1	5.8*	16*	1
COc1cccc(N/C=C/C(=O)c2ccc(Cl)cc2)c1	7.1*	1	6.1*	20*	1	2	17*	6.6*	2	8.7*	22*	1
O=C(NCc1ccccc1)C(c1ccccc1)n1c(C2CC2)nc2ccccc21 (stereo not given)	2	1.9*	6.1*	20*	-2	x	11*	5.2*	x	x	16*	1
C#CCNC(=O)C[C@H]1C[C@@]2(C(=O)OC)C(=C[C@H](C(C)(C)C)O[C@@H]2C)N(Cc2ccc3c(c2)OCO3)C1=O	-1	-1	-1	-1	9	x	x	x	x	x	x	x
O=C(NN=Cc1ccc(O)cc1)c1cc(-c2ccc(Cl)cc2)n[nH]1	-3	-2	0	0	5	x	x	x	x	x	x	x
c1ccc(N=Nc2ccc(C3=NCCO3)cc2)cc1	7.9*	1	11*	18*	2	3	19*	9.0*	1	5	16*	1
Cc1cc(-c2ccncc2)n2ncc(-c3ccccc3)c2n1	11*	2.5*	13*	19*	-5	x	19*	9.5*	2	11*	23*	1
Cc1cc(C)n2cc(COc3ccc4ccccc4c3)nc2n1	8.0*	1	6.3*	17*	0	2	15*	8.8*	1	6	17*	1
Cc1nnc(NC(=O)c2oc3ccccc3c2C)s1	11*	1.4*	8.9*	15*	-4	1	10.0*	9.5*	1	12*	10*	1
Cn1c(SCC2CCCO2)nnc1-c1ccncc1 (stereo not given)	-1	-1	1	-2	0	0	x	x	x	x	x	x
COC(=O)C[C@@H]1CC[C@@H]2[C@H](COc3ccc(NC(=O)c4ccc(F)c(F)c4)cc3C(=O)N2C)O1	1	-1	0	0	3	x	x	x	x	x	x	x
Cc1ccc2nc(-c3ccccc3N)[nH]c2c1	9.2*	1	5.1*	22*	-5	-1	14*	5.9*	2	10.0*	19*	1
Cc1cc(C(=O)CN2C(=O)NC3(CCCCC3C)C2=O)c(C)n1Cc1cccs1 (stereo not given)	4	0	5.0*	15*	1	1	9.6*	5.5*	x	x	10*	1
O=C(CSc1nnc(-c2cccnc2)o1)Nc1ccccc1F	3	0	8.4*	14*	7	1	11*	4.4*	x	x	12*	1
O=C(Nc1ccc(N2CCN(C(=O)c3ccccc3)CC2)cc1)c1ccc(Br)o1	-4	-1	-1	-1	-1	-1	x	x	x	x	x	x
CCOC(=O)N[C@H](C(=O)N1CCC[C@H]1C(=O)NC1CCCC1)C1CCCCC1	-2	-1	0	0	1	x	x	x	x	x	x	x
COc1cccc(NC(=O)c2ccc3c(c2)N(C)CCS3)c1	6.2*	1	8.7*	16*	0	1	10*	9.3*	x	x	18*	1
O=C(CSc1nnc(-c2cccnc2)o1)Nc1ccccc1Br	0	-1	0	2	-1	2	x	x	x	x	x	x
Cc1cc(-c2nc3ccccc3[nH]2)ccc1N	6.4*	1.2*	8.0*	15*	3	2	14*	7.2*	x	x	17*	1
